# Source: the OligoGym collection
# Biological target: EPHA8
# Test: pooled miR-30 sensor sort-seq; sequence = guide strand
# Settings: shRNA
# Also: reference of the scale not given here.
row,Sequence,sensor-assay potency score (higher = more potent)
1,TCTGTCTCTCCGTGTAGCCGGC,-0.777
2,TAGCTGAGGTCACAGTGGCAGG,-1.64
3,TTCTCGTAGTACTTGATCTCAT,-0.461
4,TCCAGAGTCACTGATGTCCCAT,-0.773
5,TACATCTTGGGTGTGTCCCGCT,-0.241
6,ATCGAGGACACTGACAATCTGG,-0.163
7,TCTGATAGTGCATCTTCTCCTC,0.0792
8,TTGTCCTTCTCGTAGTACTTGA,-0.781
9,TTGACGGATCACCACCACCTGG,-1.47
10,TAGTACTTGATCTCATACTCCA,-0.186
11,TCATACTCCAGGATGATGCCGT,0.44
12,TTTCCCGGTCTCCACCTCCATG,-1.71
13,TTGCTGTCAACCAGGACGTTGC,-1.32
14,TCGATTTTGAGGAACTGGCTTT,-0.582
15,ATGAGCGTCAGGCAGATCCAGA,-1.66
16,TCCATTCTGATAGTGCATCTTC,-0.518

# Biological target: EPHB3
# Test: as above
# Settings: shRNA
row,Sequence,sensor-assay potency score (higher = more potent)
1,TCACCAACTGTCGTGAAGGTTG,-0.896
2,TACTGCTGCAGCTTCTCCGTGT,0.38
3,ATGACAATTCCGTAGCTCCAGA,-1.32
4,TTGCAGTAGAGCTTGAGTGGCA,-0.145
5,TTCATCTGGCTGGTCACTGTGG,-0.423
6,TTGTACAGGAGGTCATCCCGGC,-0.315
7,TACTTCATCTCGTAGTCCAGGA,-0.409
8,TGAGGTTTCATTCACATTGGAG,-0.889
9,TAGCAGAAGTGAACTTCCGATA,-0.801
10,TAGTCCAGGATGACTCCGTTGG,-0.557
11,ATTGCGGATGAGCTTGTCCAGG,-1.31
12,TTGAGCTCCACGTAGACCCGCT,0.189
13,TTGCTGTTGACAAGGATGTTGC,-0.897
14,TCACATTGGAGATCACACCTCG,0.593
15,TCTCCGTGTACTCCGAATCAGA,-1.2
16,TTGCAGATGACATTGTACAGGA,-0.122
17,TATGACAGCACCAAGGGCGGGG,-0.054
18,AACTGGTGTAGGTAGGATCGGA,-0.385
19,TCGTAGTCCAGGATGACTCCGT,-0.375
20,TTGTGGTCTCAAACTCGGCAGG,-1.08
21,TTACACACCTGGTATGTGCGGA,0.227
22,TTGTTCTGGCTTGACTCGCGCA,-0.743
23,TTGTCATCACAGCGTGAGCAGG,-1.61
